EBNA-1 inhibitor = EBNA-1 DNA-binding inhibitors, primary screen, biochemical, fluorescence polarization | AID 1950, 2009 | 300,000 tested, 0.34% active | inhibition, % at 14.8 µM; in the data active = inhibition above about 28%
Rpn11 inh = Rpn11 (PSMD14) deubiquitinase inhibitors, primary screen, biochemical, fluorescence polarization, uHTS | 26S proteasome non-ATPase regulatory subunit 14 (Homo sapiens), O00487 | human 26S proteasome, Ub4-pepOG fluorescence polarization; 20S core pre-blocked with epoxomicin | inhibition, % at 20 µM | 360,000 tested, 0.59% active | AID 588493, 2011;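 active = inhibition at 20 µM, scaled to each plate's controls, above about 33%, limit read from the data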
TPT1 inhibitor = Candida albicans TPT1 enzyme inhibitors, primary screen, biochemical, fluorescence polarization. tRNA 2'-phosphotransferase TPT1 (Candida albicans SC5314). AID 1962, 2009. recombinant caTPT1, FP RNA substrate dephosphorylation. inhibition, % at 5 µM. 300,000 tested, 0.81% active;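 active = inhibition above the mean of all tested compounds plus 3 SD, set per screening campaign, cut at about 24% in these data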;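 note: plate controls were DMSO alone for no effect and ferristatin control at 100 nM for full effect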
dFosB activator = activators of delta FosB homodimer, primary screen, biochemical, fluorescence polarization, TAMRA-CDK5 oligo, single point; 340,000 tested, 0.99% active; AID 493131, 2011; purified delta FosB; percent of positive-control signal above neutral wells; activation, % at 25 µM; Protein FosB (Mus musculus), P13346;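 active = mean activation above about 17%, with every replicate also reaching it, limit read from the data, passing the limit was not always enough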
Target sequence (P13346 whole entry, looked up): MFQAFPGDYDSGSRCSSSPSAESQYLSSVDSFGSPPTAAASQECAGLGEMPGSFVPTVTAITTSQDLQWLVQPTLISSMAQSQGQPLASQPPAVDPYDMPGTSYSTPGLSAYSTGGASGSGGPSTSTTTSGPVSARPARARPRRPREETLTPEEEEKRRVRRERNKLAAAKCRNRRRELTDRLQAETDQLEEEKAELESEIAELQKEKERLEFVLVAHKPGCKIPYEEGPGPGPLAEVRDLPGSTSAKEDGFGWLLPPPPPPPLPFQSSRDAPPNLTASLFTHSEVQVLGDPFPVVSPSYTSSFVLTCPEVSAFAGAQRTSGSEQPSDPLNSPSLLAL
NR3A LBD binder = binders of NR3A ligand-binding domain, primary screen, biophysical, differential scanning fluorimetry, uHTS. 340,000 tested, 2.5% active. Glutamate receptor ionotropic, NMDA 3A (GRIN3A) ligand-binding domain. Tm shift relative to glycine control, % at 25 µM. NR3A LBD differential scanning fluorimetry, Tm shift; 0% = protein alone, 100% = glycine-bound protein;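 active = melting temperature shift of at least 10% of the positive control shift, at one fixed dose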
ZTA DNA inh = blocks Epstein-Barr virus ZTA, an EBNA-1 counter-screen | AID 2234 | inhibition, % at 11 µM | P03206 | 320,000 tested, 0.15% active | ZTA-DNA binding, fluorescence polarization; in the data active = inhibition above about 33%
Target sequence (P03206 whole entry, looked up): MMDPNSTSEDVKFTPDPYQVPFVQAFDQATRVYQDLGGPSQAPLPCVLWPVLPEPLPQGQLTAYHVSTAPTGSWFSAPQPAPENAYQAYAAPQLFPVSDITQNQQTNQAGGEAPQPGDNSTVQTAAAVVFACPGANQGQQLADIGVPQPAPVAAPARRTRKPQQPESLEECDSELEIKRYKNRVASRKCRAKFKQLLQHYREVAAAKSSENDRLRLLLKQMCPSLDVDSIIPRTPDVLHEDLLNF
Active calls of the source: *; ? = inconclusive; . = no result shown. Shown are actives, neighbours in structure and some others; about 4.5% of the full set was active somewhere.

SMILES	EBNA-1 inhibitor	Rpn11 inh	TPT1 inhibitor	dFosB activator	NR3A LBD binder	ZTA DNA inh
O=C(O)c1cc(-c2ccc(/C=c3\sc4nc5ccc(Br)cc5n4c3=O)o2)ccc1Cl	-0.9	.	71.2*	.	.	-0.5
CCCCn1nnnc1C(c1cccs1)N1CCN(C/C=C/c2ccccc2)CC1 (stereo unspecified)	.	6.4	.	.	.	.
COc1ccc(-c2cn[nH]c2-c2ccc(OCc3ccc([N+](=O)[O-])cc3)cc2O)cc1OC	-2.8	-2.3	-1.8	-3.7	15.3*	-10.7
O=C(Nc1cccc(S(=O)(=O)N2CCOCC2)c1)c1cn(-c2ccccc2)nc1-c1ccc(F)cc1	3.9	-2.1	-2.3	3.6	22.1*	-10.5
CCN(C(=O)Cn1c(=O)oc2ccccc21)c1ccc(C)c(C)c1	9.8	-3.0	-2.3	0.9	1.7	9.7
Cc1ccccc1OCC(=O)N(Cc1ccco1)c1c(N)n(Cc2ccccc2)c(=O)[nH]c1=O	.	-0.9	.	7.1	-0.3	-9.8
CCNC(=S)Nc1cccc(NC(=O)c2ccccc2O)c1	7.1	-6.5	0.1	-2.6	11.0*	-3.3
CCOC(=O)N1CCC(NC(=O)C2=C(C)C(=O)OC23CCC(C)CC3)CC1 (stereo unspecified)	-1.6	-2.4	-1.4	6.4	-4.2	-9.0
O=C(N/N=C/c1ccc(F)c(F)c1)c1cc2c(s1)-c1ccccc1CC2	6.7	-1.7	-1.0	-1.2	26.7*	-3.5
NC(=O)CCCn1c(C(=O)c2cc(Cl)c(N)c(Cl)c2)c2ccc(C(F)(F)F)cc2[n+]1[O-]	-3.7	-2.0	-0.3	-5.7	-4.8	-5.9
Cc1ccc(/C=C2\SC(=S)N(C(Cc3ccccc3)C(=O)O)C2=O)cc1 (stereo unspecified)	9.6	-2.9	0.2	-12.2	24.1*	19.0
COc1cccc(OC)c1OCCCOc1ccc(C)cc1Br	-3.0	-3.7	-0.7	-6.3	10.2*	-3.4
O=C(Cn1c2c(sc1=O)C1c3ccccc3OCC1CS2)Nc1ccc(Cl)cc1 (stereo unspecified)	-0.5	3.5	5.8	1.1	13.1*	0.6
COc1ccc(C(c2nnnn2C2CCCC2)N2CCC(C(N)=O)CC2)c(OC)c1 (stereo unspecified)	.	6.3	.	-5.4	14.2*	.
Cc1noc(C)c1C(=O)OC(C)C(=O)N(C)c1ccccc1 (stereo unspecified)	.	-1.0	.	-1.2	2.3	4.0
CCOC(=O)NC(=S)Nc1ccc(C(C)(C)C)cc1Br	0.4	2.0	1.2	1.5	18.3*	-4.2
Cc1ccccc1NC(=O)CSc1nc(O)cc(=O)n1C	6.4	11.3	4.8	-1.5	12.5*	-0.7
COc1ccccc1CNC(=O)c1ccc(OCc2c(C)noc2C)c(OC)c1	-6.5	-2.6	2.2	-4.8	4.5	3.6
Cc1ccc(C(C)C)cc1OCCCCN1CCCC1	3.5	-1.6	-4.4	-8.8	-3.2	-10.8
CCC1CN(C(=O)NCc2ccccc2)c2ccccc2O1 (stereo unspecified)	.	-3.8	.	0.3	-1.1	.
COc1cc(/C=C/C(=O)N2C(=O)c3cccc(N)c3C2=O)cc(OC)c1OC	4.7	0.6	0.0	-7.0	1.1	5.0
CS(=O)(=O)c1nc(S(=O)(=O)c2ccc(Cl)cc2)c(NCc2ccccn2)s1	8.1	-10.1	0.4	-11.9	-0.5	-1.1
O=C1N/C(=N/O)S/C1=C/c1cccc([N+](=O)[O-])c1	4.5	1.9	1.6	0.2	-8.5	-11.0
O=C1c2ccccc2NC(c2ccc(-c3cccs3)o2)N1O (stereo unspecified)	.	-0.7	.	1.9	-1.5	-8.8
COc1ccc(C(=O)Nc2cc(C(F)(F)F)ccc2-n2cnc3ccccc32)cc1	-3.0	5.1	-1.8	-3.7	13.7*	-15.4
SMILES	EBNA-1 inhibitor	Rpn11 inh	TPT1 inhibitor	dFosB activator	NR3A LBD binder	ZTA DNA inh
Cc1cc(N/N=C/c2ccc(O)c(C)c2O)nc(-c2ccccc2O)n1	0.4	-1.6	-1.0	1.5	32.0*	-6.1
Cc1cccc(NC(=O)Cn2c(O)c(N=NC(=O)c3ccccc3O)c3ccccc32)c1	13.9	-1.4	-7.0	-4.5	20.6*	-13.3
COc1cccc(/C=N/Nc2ccc([N+](=O)[O-])cn2)c1O	-1.6	2.5	-3.1	0.7	29.2*	3.0
COc1ccc(Br)cc1/C=C/C(=O)Nc1ccc2ccccc2c1	3.2	-1.9	6.7	4.3	15.3*	2.0
Cc1cccc(NC(=O)c2cc(-c3cc(C)ccc3O)n[nH]2)c1	-2.0	-18.4	1.1	-5.1	30.0*	-3.5
CSc1nc2ccc(NC(=O)c3cc4ccccc4o3)cc2s1	18.5	7.3	2.0	3.2	19.4*	16.3
Cc1ccccc1-c1nnc(SCc2ccccc2F)o1	-9.5	1.9	4.2	-3.0	10.2*	18.6
CC(=O)Nc1ccc(-c2ccnc3c2CC(C)(C(=O)Nc2cccc(OC(F)(F)F)c2)O3)cc1 (stereo unspecified)	.	4.5	.	.	.	.
COc1ccc(NC(=S)/N=C(\N)Nc2nc(C)c3ccc(C)cc3n2)cc1	14.7	11.8	-3.0	-1.8	6.6	6.2
COc1ccc(Nc2cc(C)c3c(O)cccc3n2)cc1	-1.7	2.0	1.0	?	-4.9	0.5
Cc1nn(-c2ccccc2)c(C)c1-c1ccccc1O	1.3	2.4	-2.4	-1.7	0.5	-3.1
CC1(C)C(=S)N(Cc2ccccc2)c2ccccc21	8.3	2.0	5.1	0.4	2.8	11.9
COc1ccccc1CNS(=O)(=O)c1ccc(-c2cnc(C3CC3)o2)cc1	-1.6	-5.3	-2.5	-6.0	-0.8	-9.9
CCc1nnc(NC(=O)c2ccc(Br)c(S(=O)(=O)N3CCOCC3)c2)s1	-3.9	1.1	2.3	-0.4	-0.7	-6.9
Nc1nnc(CCC2CCCCC2)s1	3.0	5.4	0.4	-11.9	-0.2	-7.0
Nc1ccc(N2CCCCC2)c2nonc12	-13.6	9.7	3.2	-8.7	-2.4	56.8*
O=C(NC(c1ccc(Cl)cc1)c1cnccn1)C1CCN(Cc2cccc(C(F)(F)F)c2)CC1 (stereo unspecified)	.	-1.9	.	.	.	.
O=C(O)CCC1c2cc3c4cc2OC2Oc5cc6c(cc51)C(CCC(=O)O)c1cc5c7cc1OC(O6)c1cc6cc(c1)Oc1cc(cc(C(=O)O)c1)Oc1cc8cc(c1)C(Oc1cc(c(cc1C5CCC(=O)O)C3CCC(=O)O)OC(O4)c1cc(cc(c1)Oc1cc(cc(C(=O)O)c1)O8)Oc1cc(cc(C(=O)O)c1)Oc1cc(cc2c1)Oc1cc(cc(C(=O)O)c1)O6)O7 (stereo unspecified)	102.0*	.	5.2	.	.	105.5*
O=C(Nc1ccc(S(=O)(=O)N2CCCC2)cc1)c1cccc(OC(F)F)c1	4.1	-5.2	-3.3	-6.8	19.2*	9.4

Screening results: PubChem, several laboratories
